PrPC surface inh – reduces human prion protein on the cell surface | cell surface PrPC, TR-FRET read-out | inhibition, % at 13.8 µM | 370,000 compounds, 0.43% hits; in the data active = inhibition above about 24%; note: 0% = median of the test wells and 100% = reference compound wells
SSB-PriA inh – K. pneumoniae PriA-SSBct interaction inhibition | AlphaScreen SSBct-PriA binding, biotinylated peptide | inhibition, % at 33 µM | 430,000 compounds, 0.6% hits | AID 1272365; in the data active = inhibition mostly above about 37%, no sharp cut-off; inactive = mostly below about 20%;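 note: plate controls were negative control peptide for no effect and reference peptide for full effect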
MazEF act – MazEF (E. coli) toxin RNase activation; AID 504720; P0AE70; activation, % at 20 µM; 350,000 compounds, 0.32% hits; FAM/BHQ RNA-DNA oligo cleavage fluorescence, 5 h; in the data active = activation above about 50%
Target sequence (P0AE70 whole entry, looked up): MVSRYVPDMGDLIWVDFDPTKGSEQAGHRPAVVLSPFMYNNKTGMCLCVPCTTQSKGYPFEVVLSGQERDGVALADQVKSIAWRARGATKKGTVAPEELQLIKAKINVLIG
PrP UTR inh – inhibition of PrP 5' UTR reporter expression. cell-based PrP 5' UTR mRNA reporter, plate reader. inhibition, % (test concentration not listed). 340,000 compounds, 0.35% hits. AID 488862; in the data active = inhibition above about 52%; note: 0 = median of the neutral control wells
PfHsp40 rescue – compounds rescuing yeast from Plasmodium falciparum HSP40 toxicity; S. cerevisiae expressing PfHsp40, growth rescue, ATP luminescence; growth rescue, % at 12.5 µM; 340,000 compounds, 0.68% hits; AID 504582; in the data active = growth rescue above about 28%, passing the limit was not always enough;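 note: yeast W303a lacking pdr1 and pdr3 grown in galactose medium; growth measured after three days at 30 °C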
* = called active by the depositor; ? = inconclusive; . = no result given; + = active, no number; ! = not active in a repeat. This is a sample that favours compounds with a hit; in the whole collection about 1.8% have one here.

SMILES	PrPC surface inh	SSB-PriA inh	MazEF act	PrP UTR inh	PfHsp40 rescue
O=S(=O)(O)c1cc(O)c2c(O)c(N=Nc3cc(Cl)ccc3O)c(S(=O)(=O)O)cc2c1	.	57.7*	4.7	-3.1	15.9
O=C1NC(=S)N(C2CC2)C(=O)/C1=C/c1ccc2c(c1)CCN2CCCCl	-5.1	-5.2	22.4	-17.3	63.3*
CCc1ccc2nc(N3CCN(C(=O)c4cccc(Oc5ccccc5)c4)CC3)sc2c1	.	-9.0	.	.	.
NC(=S)N/N=C(\c1ccccc1)c1ccccn1	.	+	.	.	.
Cc1ccc(S(=O)(=O)N2[C@@H](c3ccc(Cl)cc3)C(C(=O)O)=CC[C@H]2c2ccc(C(C)C)cc2)cc1	1.2	7.3	-2.4	-1.4	5.8
C=CCn1c(SCc2c(C)noc2C)nc2cc(C(=O)O)ccc2c1=O	4.7	-12.5	-2.2	-17.9	-0.6
O=C(CN(Cc1ccco1)C(=O)c1nsc(Cl)c1Cl)NC1CCCCC1	6.3	1.1	-10.3	38.3	0.0
Cc1ccc2c(c1)N(CCC(=O)NCCCN1CCCC1)C(=O)CO2	-4.2	-2.7	7.8	-16.2	0.2
O=S(=O)(Nc1ccc(F)cc1)N1CCCCCC1	-7.4	-12.6	-4.2	-5.4	0.4
O=c1c(O)c(-c2ccccc2)oc2ccccc12	-1.8	-15.9	-0.5	-27.0	219.5*
CCC(C)n1c(=O)c2sccc2n2c(CCCC(=O)N3CCC(C(N)=O)CC3)nnc12 (stereo not given)	0.2	43.0*	-5.4	-6.1	-0.8
COC(=O)COc1ccc(-c2ccccc2)cc1C=O	8.3	-3.8	5.9	-24.6	64.3*
COc1ccccc1NC(=O)CSc1ccc(-c2ccncc2)nn1	.	17.9	.	.	.
Cc1c(C(=O)OCC2CCCO2)[nH]c2c1C(=O)CC(c1ccco1)C2 (stereo not given)	.	-19.8	1.2	-32.2	1.2
CC[n+]1c(/C=C/N(C)c2ccccc2)n(-c2ccccc2)c2ccc(-c3nc4ccccc4s3)cc21	.	13.8	67.8*	15.4	?
CN(C)CCCN(C(=O)COc1ccccc1)c1nc2cc3c(cc2s1)OCCO3	4.8	5.5	18.2	-24.8	2.9
Cn1c(O)cc(=O)n(C)c1=O	.	-4.0	.	.	.
Cc1[nH]c2ccccc2c1C(=O)COC(=O)c1ccc([N+](=O)[O-])s1	-2.0	44.6*	5.5	-41.0	-2.0
CCS(=O)(=O)N1CCC(C(=O)O)CC1	-2.7	-5.4	13.4	-21.9	-0.7
CN(C)S(=O)(=O)c1ccc(C(=O)NCc2ccccc2)cc1	4.4	-8.5	-2.6	-11.5	0.2
COc1ccc(OC)c2sc(N(CCN3CCOCC3)C(=O)c3ccc4c(c3)CCCC4)nc12	.	41.0*	.	.	.
CC(=NNC(=S)N1CCN(C2CCCCCC2)CC1)c1ccccn1	13.4	-4.2	4.1	18.0	81.2*
COc1ccc(NC(=S)NCCCN2CCCC2)cc1	0.3	1.6	-0.5	-0.2	0.5
COc1ccc(C#Cc2ccc3c(c2)O[C@H](CN(C)S(=O)(=O)c2ccccc2F)[C@H](C)CN([C@H](C)CO)S3(=O)=O)cc1	-4.0	.	.	.	.
Cc1ccc2ccc(C3C(=O)c4ccccc4C3=O)nc2c1	1.0	-10.3	85.3*	-89.3	0.1
SMILES	PrPC surface inh	SSB-PriA inh	MazEF act	PrP UTR inh	PfHsp40 rescue
FC(F)(F)c1cnc(C(c2ccccn2)c2ncn[nH]2)c(Cl)c1 (stereo not given)	1.7	77.2*	10.2	-34.1	-0.7
O=c1oc(-c2ccccc2)cc(Cl)c1Cl	-2.6	-11.9	27.0	-27.5	556.2*
CCOC(=O)c1nn(-c2ccccc2Cl)c(=O)cc1OCC(=O)Nc1ccc(C(F)(F)F)cc1	.	0.0	.	.	.
Cc1ccc(S(=O)(=O)N2CCC[C@H]2C(=O)Nc2ccccc2Cl)cc1	-7.7	1.8	1.1	-21.0	1.7
Fc1ccc2nc(Nc3nc4cc5c(cc4s3)OCO5)sc2c1	-5.7	-0.5	3.4	-52.4	-0.3
CCOc1ccc2[nH]c3c(N4CCN(c5ccccn5)CC4)ncnc3c2c1	9.2	39.4*	4.2	1.3	2.0
CCOc1ccc(C2=NNC(c3cccs3)=Nc3ccc(OC)cc32)cc1	-9.3	26.7	-10.7	-32.4	-1.4
O=C(/C=C/c1ccccc1Cl)Nc1nnc(C2CCCO2)o1 (stereo not given)	.	7.0	.	.	.
COc1ccc(S(=O)(=O)NCc2ccco2)cc1C(=O)O	.	38.0*!	.	.	.
O=C(NNC(=O)c1cc2ccccc2cc1O)Nc1ccc(Br)cc1	-0.9	-11.8	-2.7	-18.3	35.8*
COc1cc(C=NNC(=O)c2cccnc2)ccc1OC(=O)c1cc(OC)c(OC)c(OC)c1	.	2.5	.	.	.
Cc1cccc(CC(=O)NCC(O)c2ccsc2)c1 (stereo not given)	.	5.0	.	.	.
O=C(COc1ccc(Cl)cc1Cl)N1CCN(Cc2nc(-c3ccco3)cs2)CC1	.	35.0*!	.	.	.
O=C(NCc1ccsc1)C(=O)Nc1ccon1	.	0.0	.	.	.
O=C(c1ccc(Cl)cc1Cl)N1C2CCC1COC2	.	-1.0	.	.	.
O=C1NC(=O)C(=Cc2cn(CCOc3ccc4c(c3)OCO4)c3ccccc23)C(=O)N1	.	-11.3	528.2*	10.3	-1.5
O=[N+]([O-])c1ccc(N2CCCC2)cc1N1CCCCC1	.	97.2*	.	.	.
CCn1nc(-c2ccccc2)c2nc3ccccc3nc21	-0.6	-64.7	786.4*	3.9	-0.7
COCCCn1c(NS(=O)(=O)c2ccccc2)c(S(=O)(=O)c2ccc(C)cc2)c2nc3ccccc3nc21	.	72.4*	.	.	.
COC(=O)c1ccc(NC(=O)Cn2c(-c3nonc3N)nc3ccccc32)cc1	-2.8	-5.9	-8.5	-16.7	12.2
CCOC(=O)c1cnc(SC)nc1Oc1cccc(NS(=O)(=O)c2ccccc2)c1	-5.3	0.7	-10.5	-45.2	1.6
CC1CCc2cc(F)ccc2N1S(=O)(=O)c1ccc(F)cc1 (stereo not given)	0.3	-46.8	1.9	-2.4	-1.6
COC(=O)COc1ccc(-c2ccc(F)cc2)cc1C=O	1.6	-9.1	4.4	-23.5	63.0*
CC1CN(C(=O)CCc2ccccc2)C(C)CN1C(=O)CCc1ccccc1 (stereo not given)	1.3	-33.5	2.7	-28.0	44.6*
O=C(CCC(=O)N1CCOc2ccccc21)N1CCCCC1	-0.5	5.2	-17.0	2.0	-1.5
CCn1c(CCC(=O)O)nc2cc(S(=O)(=O)N3CCOCC3)ccc21	5.0	1.5	-0.9	-9.7	-1.0
CCOc1cc(C(=O)N2CCN(c3ccc(N4CCOCC4)nn3)CC2)cc(OCC)c1OCC	.	-33.0	.	.	.
Cc1ccc(S(=O)(=O)Nc2ccc3cc([N+](=O)[O-])ccc3c2[N+](=O)[O-])cc1	-0.8	13.8	2.7	-17.3	352.2*
COc1ccccc1NC(=O)Nc1nnc(CC(=O)Nc2ccccc2)s1	-4.8	.	.	.	.
CCN(CC)c1ccc(SS(=O)(=O)O)cc1	3.8	43.2*	-3.4	-0.3	0.0

Bioassay records: PubChem BioAssay, several laboratories
